Measurements as given in article PMC11006913.
Changes are numbered by the printed parent chain.

Tests used:
Assay in all cases: PBM; 200 nM protein, PBS
Conditions in all cases: dsDNA, one strand shown
[1] = target: NKX2-5 (Homo sapiens, UniProt P52952 125-210, R139K)
[2] = target: NKX2-5 (Homo sapiens, UniProt P52952 125-210)
[3] = target: HOXB9 (Homo sapiens, UniProt P17482 171-250, T197M)
[4] = target: HOXC9 (Homo sapiens, UniProt P31274 178-260, K195R)
[5] = target: T1, VENTX (Homo sapiens, UniProt O95231 78-163)
T1 sequence: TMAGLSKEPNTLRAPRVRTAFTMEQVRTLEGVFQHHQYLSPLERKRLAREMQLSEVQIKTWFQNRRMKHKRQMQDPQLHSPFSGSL

[6] = target: T2, PAX4 (Homo sapiens, UniProt O43316 9-242, R200K)
T2 sequence: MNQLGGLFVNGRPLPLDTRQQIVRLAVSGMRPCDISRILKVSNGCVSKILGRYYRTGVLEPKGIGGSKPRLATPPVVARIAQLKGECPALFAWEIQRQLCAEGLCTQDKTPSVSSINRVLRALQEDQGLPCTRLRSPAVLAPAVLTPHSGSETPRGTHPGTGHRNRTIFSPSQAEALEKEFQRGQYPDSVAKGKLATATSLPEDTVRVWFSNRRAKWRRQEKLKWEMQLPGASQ

[7] = target: T3, VENTX (Homo sapiens, UniProt O95231 78-163, Y115F)
T3 sequence: T1 sequence with Y38F

[8] = target: T4, PAX4 (Homo sapiens, UniProt O43316 9-242)
T4 sequence: T2 sequence with K192R

[9] = target: HOXB9 (Homo sapiens, UniProt P17482 171-250)
[10] = target: T5, PAX4 (Homo sapiens, UniProt O43316 9-242, R200Q)
T5 sequence: T2 sequence with K192Q

[11] = target: HOXC9 (Homo sapiens, UniProt P31274 178-260, R193K)
[12] = target: HOXA2 (Homo sapiens, UniProt O43364 129-215, R185K)
[13] = target: T6, PAX4 (Homo sapiens, UniProt O43316 9-242, F177V)
T6 sequence: T2 sequence with F169V, K192R

[14] = target: HOXC10 (Homo sapiens, UniProt Q9NYD6 254-340, K271E)
[15] = target: T7, PAX4 (Homo sapiens, UniProt O43316 9-242, F177Y)
T7 sequence: T2 sequence with F169Y, K192R

[16] = target: HOXB9 (Homo sapiens, UniProt P17482 171-250, R186Q)
[17] = target: HOXC9 (Homo sapiens, UniProt P31274 178-260, R222W)
[18] = target: T8, PAX4 (Homo sapiens, UniProt O43316 9-242, R227W)
T8 sequence: T2 sequence with K192R, R219W

[19] = target: HOXA2 (Homo sapiens, UniProt O43364 129-215, Y150S)
[20] = target: HOXA2 (Homo sapiens, UniProt O43364 129-215)
Sequence of HOXA2 (Homo sapiens, UniProt O43364 129-215) (O43364 129-215): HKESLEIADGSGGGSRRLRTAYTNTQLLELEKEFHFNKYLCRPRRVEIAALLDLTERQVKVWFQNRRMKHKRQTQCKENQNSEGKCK

Sequence of NKX2-5 (Homo sapiens, UniProt P52952 125-210, R139K) (P52952 125-210 R139K): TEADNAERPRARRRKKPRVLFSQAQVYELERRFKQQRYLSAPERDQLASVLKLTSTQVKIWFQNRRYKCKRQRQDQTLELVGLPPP
Sequence of HOXB9 (Homo sapiens, UniProt P17482 171-250) (P17482 171-250): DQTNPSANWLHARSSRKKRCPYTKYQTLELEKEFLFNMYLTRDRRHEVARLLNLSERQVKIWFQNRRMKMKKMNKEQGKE
Sequence of HOXA2 (Homo sapiens, UniProt O43364 129-215, R185K) (O43364 129-215 R185K): as the sequence (O43364 129-215) above, with R57K counted along it
Sequence of HOXC9 (Homo sapiens, UniProt P31274 178-260, K195R) (P31274 178-260 K195R): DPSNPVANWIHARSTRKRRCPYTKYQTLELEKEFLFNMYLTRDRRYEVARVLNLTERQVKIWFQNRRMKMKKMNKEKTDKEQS
Sequence of HOXC9 (Homo sapiens, UniProt P31274 178-260, R193K) (P31274 178-260 R193K): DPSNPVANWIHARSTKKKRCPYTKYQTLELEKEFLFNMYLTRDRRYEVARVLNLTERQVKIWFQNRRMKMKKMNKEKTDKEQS
Sequence of HOXC10 (Q9NYD6 254-340 K271E): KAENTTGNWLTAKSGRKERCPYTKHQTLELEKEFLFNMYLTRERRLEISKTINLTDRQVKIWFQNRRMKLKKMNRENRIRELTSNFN
Sequence of HOXA2 (Homo sapiens, UniProt O43364 129-215, Y150S) (O43364 129-215 Y150S): as the sequence (O43364 129-215) above, with Y22S counted along it
Sequence of NKX2-5 (Homo sapiens, UniProt P52952 125-210) (P52952 125-210): as the sequence (P52952 125-210 R139K) above, with K15R counted along it
Sequence of HOXC9 (Homo sapiens, UniProt P31274 178-260, R222W) (P31274 178-260 R222W): as the sequence (P31274 178-260 R193K) above, with K16R, R45W counted along it
Sequence of HOXB9 (Homo sapiens, UniProt P17482 171-250, R186Q) (P17482 171-250 R186Q): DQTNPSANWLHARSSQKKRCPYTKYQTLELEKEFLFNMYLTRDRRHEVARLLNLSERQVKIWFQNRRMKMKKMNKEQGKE
Sequence of HOXB9 (Homo sapiens, UniProt P17482 171-250, T197M) (P17482 171-250 T197M): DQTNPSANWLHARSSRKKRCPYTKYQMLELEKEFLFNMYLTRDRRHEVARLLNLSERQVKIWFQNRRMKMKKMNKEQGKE

Sequence	binding signal [1]	binding signal [2]	binding signal [3]	binding signal [4]	binding signal [5]	binding signal [6]	binding signal [7]	binding signal [8]	binding signal [9]	binding signal [10]	binding signal [11]	binding signal [12]	binding signal [13]	binding signal [14]	binding signal [15]	binding signal [16]	binding signal [17]	binding signal [18]	binding signal [19]	binding signal [20]
GCAACGCA	9.03 upbm affinity estimate (log intensity, higher = more binding, comparable within an allelic series)	8.99 upbm affinity estimate (log intensity, higher = more binding, comparable within an allelic series)	–	–	–	–	–	–	–	–	–	–	–	–	–	–	–	–	–	–
TTAATTAA	–	–	10.4 upbm affinity estimate (log intensity, higher = more binding, comparable within an allelic series)	12.9 upbm affinity estimate (log intensity, higher = more binding, comparable within an allelic series)	12.8 upbm affinity estimate (log intensity, higher = more binding, comparable within an allelic series)	12.1 upbm affinity estimate (log intensity, higher = more binding, comparable within an allelic series)	12.1 upbm affinity estimate (log intensity, higher = more binding, comparable within an allelic series)	12.6 upbm affinity estimate (log intensity, higher = more binding, comparable within an allelic series)	12.3 upbm affinity estimate (log intensity, higher = more binding, comparable within an allelic series)	12.6 upbm affinity estimate (log intensity, higher = more binding, comparable within an allelic series)	12.7 upbm affinity estimate (log intensity, higher = more binding, comparable within an allelic series)	13.7 upbm affinity estimate (log intensity, higher = more binding, comparable within an allelic series)	11.2 upbm affinity estimate (log intensity, higher = more binding, comparable within an allelic series)	12.3 upbm affinity estimate (log intensity, higher = more binding, comparable within an allelic series)	11.6 upbm affinity estimate (log intensity, higher = more binding, comparable within an allelic series)	12 upbm affinity estimate (log intensity, higher = more binding, comparable within an allelic series)	11.5 upbm affinity estimate (log intensity, higher = more binding, comparable within an allelic series)	11.4 upbm affinity estimate (log intensity, higher = more binding, comparable within an allelic series)	10.8 upbm affinity estimate (log intensity, higher = more binding, comparable within an allelic series)	13.1 upbm affinity estimate (log intensity, higher = more binding, comparable within an allelic series)
GCCCTCTA	10.4 upbm affinity estimate (log intensity, higher = more binding, comparable within an allelic series)	10.5 upbm affinity estimate (log intensity, higher = more binding, comparable within an allelic series)	–	–	–	–	–	–	–	–	–	–	–	–	–	–	–	–	–	–
GATAATTA	–	–	10.5 upbm affinity estimate (log intensity, higher = more binding, comparable within an allelic series)	12.9 upbm affinity estimate (log intensity, higher = more binding, comparable within an allelic series)	12.8 upbm affinity estimate (log intensity, higher = more binding, comparable within an allelic series)	12 upbm affinity estimate (log intensity, higher = more binding, comparable within an allelic series)	12.3 upbm affinity estimate (log intensity, higher = more binding, comparable within an allelic series)	12.6 upbm affinity estimate (log intensity, higher = more binding, comparable within an allelic series)	11.9 upbm affinity estimate (log intensity, higher = more binding, comparable within an allelic series)	12.4 upbm affinity estimate (log intensity, higher = more binding, comparable within an allelic series)	12.8 upbm affinity estimate (log intensity, higher = more binding, comparable within an allelic series)	13.8 upbm affinity estimate (log intensity, higher = more binding, comparable within an allelic series)	10.8 upbm affinity estimate (log intensity, higher = more binding, comparable within an allelic series)	12.2 upbm affinity estimate (log intensity, higher = more binding, comparable within an allelic series)	11.3 upbm affinity estimate (log intensity, higher = more binding, comparable within an allelic series)	11.8 upbm affinity estimate (log intensity, higher = more binding, comparable within an allelic series)	11.1 upbm affinity estimate (log intensity, higher = more binding, comparable within an allelic series)	11.2 upbm affinity estimate (log intensity, higher = more binding, comparable within an allelic series)	10.9 upbm affinity estimate (log intensity, higher = more binding, comparable within an allelic series)	13.2 upbm affinity estimate (log intensity, higher = more binding, comparable within an allelic series)
GCTAATTA	–	–	10.2 upbm affinity estimate (log intensity, higher = more binding, comparable within an allelic series)	12.5 upbm affinity estimate (log intensity, higher = more binding, comparable within an allelic series)	13.5 upbm affinity estimate (log intensity, higher = more binding, comparable within an allelic series)	12.3 upbm affinity estimate (log intensity, higher = more binding, comparable within an allelic series)	12.8 upbm affinity estimate (log intensity, higher = more binding, comparable within an allelic series)	12.9 upbm affinity estimate (log intensity, higher = more binding, comparable within an allelic series)	11.8 upbm affinity estimate (log intensity, higher = more binding, comparable within an allelic series)	12.9 upbm affinity estimate (log intensity, higher = more binding, comparable within an allelic series)	12.5 upbm affinity estimate (log intensity, higher = more binding, comparable within an allelic series)	14.1 upbm affinity estimate (log intensity, higher = more binding, comparable within an allelic series)	10.9 upbm affinity estimate (log intensity, higher = more binding, comparable within an allelic series)	12.1 upbm affinity estimate (log intensity, higher = more binding, comparable within an allelic series)	11.4 upbm affinity estimate (log intensity, higher = more binding, comparable within an allelic series)	11.5 upbm affinity estimate (log intensity, higher = more binding, comparable within an allelic series)	10.9 upbm affinity estimate (log intensity, higher = more binding, comparable within an allelic series)	11.4 upbm affinity estimate (log intensity, higher = more binding, comparable within an allelic series)	10.8 upbm affinity estimate (log intensity, higher = more binding, comparable within an allelic series)	13.4 upbm affinity estimate (log intensity, higher = more binding, comparable within an allelic series)
GTTAATTA	–	–	10.3 upbm affinity estimate (log intensity, higher = more binding, comparable within an allelic series)	12.9 upbm affinity estimate (log intensity, higher = more binding, comparable within an allelic series)	13 upbm affinity estimate (log intensity, higher = more binding, comparable within an allelic series)	12.1 upbm affinity estimate (log intensity, higher = more binding, comparable within an allelic series)	12.3 upbm affinity estimate (log intensity, higher = more binding, comparable within an allelic series)	12.7 upbm affinity estimate (log intensity, higher = more binding, comparable within an allelic series)	12 upbm affinity estimate (log intensity, higher = more binding, comparable within an allelic series)	12.5 upbm affinity estimate (log intensity, higher = more binding, comparable within an allelic series)	12.8 upbm affinity estimate (log intensity, higher = more binding, comparable within an allelic series)	13.8 upbm affinity estimate (log intensity, higher = more binding, comparable within an allelic series)	10.9 upbm affinity estimate (log intensity, higher = more binding, comparable within an allelic series)	12.3 upbm affinity estimate (log intensity, higher = more binding, comparable within an allelic series)	11.4 upbm affinity estimate (log intensity, higher = more binding, comparable within an allelic series)	11.8 upbm affinity estimate (log intensity, higher = more binding, comparable within an allelic series)	11.1 upbm affinity estimate (log intensity, higher = more binding, comparable within an allelic series)	11.3 upbm affinity estimate (log intensity, higher = more binding, comparable within an allelic series)	10.9 upbm affinity estimate (log intensity, higher = more binding, comparable within an allelic series)	13.2 upbm affinity estimate (log intensity, higher = more binding, comparable within an allelic series)
ATAATTAA	–	–	10.3 upbm affinity estimate (log intensity, higher = more binding, comparable within an allelic series)	12.9 upbm affinity estimate (log intensity, higher = more binding, comparable within an allelic series)	12.5 upbm affinity estimate (log intensity, higher = more binding, comparable within an allelic series)	11.9 upbm affinity estimate (log intensity, higher = more binding, comparable within an allelic series)	12 upbm affinity estimate (log intensity, higher = more binding, comparable within an allelic series)	12.4 upbm affinity estimate (log intensity, higher = more binding, comparable within an allelic series)	12.1 upbm affinity estimate (log intensity, higher = more binding, comparable within an allelic series)	12.3 upbm affinity estimate (log intensity, higher = more binding, comparable within an allelic series)	12.8 upbm affinity estimate (log intensity, higher = more binding, comparable within an allelic series)	13.7 upbm affinity estimate (log intensity, higher = more binding, comparable within an allelic series)	10.8 upbm affinity estimate (log intensity, higher = more binding, comparable within an allelic series)	12.3 upbm affinity estimate (log intensity, higher = more binding, comparable within an allelic series)	11.2 upbm affinity estimate (log intensity, higher = more binding, comparable within an allelic series)	11.9 upbm affinity estimate (log intensity, higher = more binding, comparable within an allelic series)	11.2 upbm affinity estimate (log intensity, higher = more binding, comparable within an allelic series)	11.2 upbm affinity estimate (log intensity, higher = more binding, comparable within an allelic series)	11 upbm affinity estimate (log intensity, higher = more binding, comparable within an allelic series)	13 upbm affinity estimate (log intensity, higher = more binding, comparable within an allelic series)
AGTGCCTA	11.2 upbm affinity estimate (log intensity, higher = more binding, comparable within an allelic series)	11.1 upbm affinity estimate (log intensity, higher = more binding, comparable within an allelic series)	–	–	–	–	–	–	–	–	–	–	–	–	–	–	–	–	–	–
ATAAGCGG	10.3 upbm affinity estimate (log intensity, higher = more binding, comparable within an allelic series)	10.3 upbm affinity estimate (log intensity, higher = more binding, comparable within an allelic series)	–	–	–	–	–	–	–	–	–	–	–	–	–	–	–	–	–	–
CATAATTA	–	–	10.3 upbm affinity estimate (log intensity, higher = more binding, comparable within an allelic series)	12.8 upbm affinity estimate (log intensity, higher = more binding, comparable within an allelic series)	12.6 upbm affinity estimate (log intensity, higher = more binding, comparable within an allelic series)	11.9 upbm affinity estimate (log intensity, higher = more binding, comparable within an allelic series)	11.9 upbm affinity estimate (log intensity, higher = more binding, comparable within an allelic series)	12.5 upbm affinity estimate (log intensity, higher = more binding, comparable within an allelic series)	11.9 upbm affinity estimate (log intensity, higher = more binding, comparable within an allelic series)	12.1 upbm affinity estimate (log intensity, higher = more binding, comparable within an allelic series)	12.8 upbm affinity estimate (log intensity, higher = more binding, comparable within an allelic series)	13.8 upbm affinity estimate (log intensity, higher = more binding, comparable within an allelic series)	11 upbm affinity estimate (log intensity, higher = more binding, comparable within an allelic series)	12.2 upbm affinity estimate (log intensity, higher = more binding, comparable within an allelic series)	11.3 upbm affinity estimate (log intensity, higher = more binding, comparable within an allelic series)	11.7 upbm affinity estimate (log intensity, higher = more binding, comparable within an allelic series)	11.1 upbm affinity estimate (log intensity, higher = more binding, comparable within an allelic series)	11.3 upbm affinity estimate (log intensity, higher = more binding, comparable within an allelic series)	11.1 upbm affinity estimate (log intensity, higher = more binding, comparable within an allelic series)	13 upbm affinity estimate (log intensity, higher = more binding, comparable within an allelic series)
GTAATTAC	–	–	10.6 upbm affinity estimate (log intensity, higher = more binding, comparable within an allelic series)	13.1 upbm affinity estimate (log intensity, higher = more binding, comparable within an allelic series)	12.9 upbm affinity estimate (log intensity, higher = more binding, comparable within an allelic series)	12 upbm affinity estimate (log intensity, higher = more binding, comparable within an allelic series)	12.4 upbm affinity estimate (log intensity, higher = more binding, comparable within an allelic series)	12.5 upbm affinity estimate (log intensity, higher = more binding, comparable within an allelic series)	12.3 upbm affinity estimate (log intensity, higher = more binding, comparable within an allelic series)	12.5 upbm affinity estimate (log intensity, higher = more binding, comparable within an allelic series)	13.2 upbm affinity estimate (log intensity, higher = more binding, comparable within an allelic series)	14.3 upbm affinity estimate (log intensity, higher = more binding, comparable within an allelic series)	10.6 upbm affinity estimate (log intensity, higher = more binding, comparable within an allelic series)	12.6 upbm affinity estimate (log intensity, higher = more binding, comparable within an allelic series)	11.1 upbm affinity estimate (log intensity, higher = more binding, comparable within an allelic series)	12.1 upbm affinity estimate (log intensity, higher = more binding, comparable within an allelic series)	11 upbm affinity estimate (log intensity, higher = more binding, comparable within an allelic series)	11 upbm affinity estimate (log intensity, higher = more binding, comparable within an allelic series)	11.2 upbm affinity estimate (log intensity, higher = more binding, comparable within an allelic series)	13.4 upbm affinity estimate (log intensity, higher = more binding, comparable within an allelic series)
